PubChem BioAssay AID2732 (Emory University Molecular Libraries Screening Center, 2010)
Out of some 220,000 compounds screened, about 8,200 (3.7%) were called active.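 Rule for the calls: active = compounds that reduced the stress-induced luciferase reporter signal by more than about 70% of percent inhibition (limit read from the data); inactive = the rest.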 The list comes from a sample in which actives are over-represented; it also holds similar structures and randomly drawn compounds.

Assay: inhibitors of CHOP promoter induction, primary screen, cell-based, unfolded protein response, luciferase reporter (AID 2732);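 note: 0% = tunicamycin plus vehicle and 100% = wells without tunicamycin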
Settings: CHO-K1 CHOP-promoter luciferase, tunicamycin-induced, 15-18 h; at 10 µM; stronger effect = higher value

inhibition, active:
COc1cccc(-c2nnc(NC(=O)c3ccc(S(=O)(=O)N(CC(C)C)CC(C)C)cc3)o2)c1 108%, CC(=O)Nc1ccc(/C(C)=N/NC(=O)CN(c2ccccc2Br)S(C)(=O)=O)cc1 91.8%, CCCCOc1ccc(-c2ncc(C(=O)OCC)c(N)n2)cc1 87.4%, CCSc1nc(C)nc2c1oc1ccccc12 97.9%, COc1ccc(-c2nc(CS(=O)CC(=O)N3CCc4ccccc4C3)c(C)o2)cc1 (stereo not drawn) 86.5%, CCc1ccc(NC(=O)CS(=O)CC(=O)NCCCc2ccccc2)cc1 (stereo not drawn) 75.9%, CCCCCC(=O)Nc1ccc(C(=O)N/N=C/c2ccc([N+](=O)[O-])cc2)cc1 73.8%, Cc1ccc(Cn2c(NC(=O)c3ccco3)nc3ccccc32)cc1 80.3%, COc1cc(/C=C(\C#N)c2nc3c(s2)CC(C)CC3)ccc1O (stereo not drawn) 93.6%

inhibition, inactive:
CC(=O)Nc1ccc(/C=N/Nc2ccc(C(=O)c3c(C)cc4ccccn34)cc2[N+](=O)[O-])cc1 17.2%, CCOC(=O)C1CCCN(C(=O)CN(c2ccc(OC)cc2)S(=O)(=O)c2c(C)noc2C)C1 (stereo not drawn) 10.8%, CC(C)(C)C(=O)OCc1nc(-c2ccc(O)c(O)c2)cs1 -105%, CCOC(=O)c1ccc(N2C(=O)CC(N(C)Cc3ccccc3)C2=O)cc1 (stereo not drawn) 40.7%, CN(C)NC(=O)c1csnc1-c1c(Cl)cccc1Cl -5.93%, O=C(Nc1cccnc1)c1cccc(S(=O)(=O)N2CCCC2)c1 1.13%, CCNC(=O)CCc1nc(-c2ccc(C)cc2)no1 11.2%, CCC(C(=O)OCC(=O)Nc1c(Cl)cc(Cl)cc1Cl)c1ccccc1 (stereo not drawn) 48.2%, COc1ccc(-c2ccc(OC(=O)NC3CCS(=O)(=O)C3)cc2)cc1 (stereo not drawn) 20.4%, CC(=O)c1sc(NC(=O)c2ccc(C)cc2)nc1C -2.78%, O=C(Nc1ccccc1)N1CCN(C2c3ccccc3-c3ccccc32)CC1 12.3%, CCc1ccc(NC(=O)Cn2nc(C)c([N+](=O)[O-])c2C)cc1 14.9%, Cc1ccc(/C=N/NC(=S)NC2CCCCC2)o1 2.92%, Cc1ccccc1N1CCN(Cc2nc(Cc3ccccc3F)no2)CC1 -7.61%, O=C(Nc1ccnc(-c2ccncc2)n1)c1cccs1 10.6%, O=C(COC(=O)/C=C/c1ccc2c(c1)OCO2)NC1CCS(=O)(=O)C1 (stereo not drawn) 17.7%, COC(=O)c1noc(C)c1-c1ccnn1C(=O)c1ccc(Cl)cc1 -0.96%, Cc1ccc(OCC(=O)N/N=C/c2ccncc2)cc1 10%, Cc1ccc(S(=O)(=O)N(C)CC(=O)OCC(=O)Nc2ccccc2)cc1 -0.65%, O=C(CCn1c(=O)[nH]c2ccccc2c1=O)NCCCN1CCN(c2cccc(Cl)c2)CC1 -9.62%, Cc1cc(C)n(CC(C)NCc2c(C(=O)N3CCOCC3)nc3c(C)cccn23)n1 (stereo not drawn) 11.3%, O=C(Nc1n[nH]c(C(F)(F)F)n1)c1cccs1 3.43%, Cc1cc(-c2n[nH]c(=S)n2/N=C/c2ccco2)n[nH]1 -10.9%, COc1ccc(-c2noc(-c3ccc(C)cc3)n2)cc1 20.8%, CCOC(=O)c1[nH]c2c(c1C)C(=O)CC(c1ccc(N(C)C)cc1)C2 (stereo not drawn) 9.42%, Cc1cccc(-n2c(N)c(C(=O)N3CCN(C)CC3)sc2=S)c1 -3.45%, CS/C(=C\C(=O)c1ccco1)Nc1ccccc1Cl 1.24%, COc1cccc(N2C(=O)CC(N3CCc4ccccc4C3)C2=O)c1 (stereo not drawn) -8.87%, CC(C)(C)CN1C(=O)C(=O)NC[C@H]1Cc1cccc2ccccc12 16.9%, COc1ccc(Cl)cc1CSc1ncn[nH]1 -7.32%, CC(=O)c1nnn(-c2ccc(Cl)cc2C#N)c1C 13.8%, O=C(Nc1ccccc1)C1CC(=O)n2c(nc3ccccc32)N1 (stereo not drawn) 3.28%, CC(C)=NN1C(=O)c2ccccc2NC1(C)C 2.15%, Cn1c(=N)n(CC(O)c2cccs2)c2ccccc21 (stereo not drawn) 14.4%
